Insulin prom up: MIN6 insulin promoter up-regulation. MIN6 insulin promoter-GFP reporter, high-content imaging; hits give high values. z-score at 5 µM. 190,000 tested, 0.3% active;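 active = z-score above 3 at 5 µM with at least 500 cells counted in the well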
Insulin prom inh: TRM-6 insulin promoter activity inhibition; TRM-6 cells (human fetal islet line), insulin promoter-eGFP reporter, imaging; reporter expression induced with tamoxifen; inhibition, % at 2 µM; 130,000 tested, 0.9% active;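 active = inhibition above the mean plus 3 SD, with well images judged a real hit on visual review, cut at about 60% in these data, passing the limit was not always enough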
eIF4E 4G PPI: eIF4E/eIF4G interaction inhibition in translation initiation | TR-FRET eIF4E-eIF4GI(517-606) binding, 2 h | inhibition, % at 21.7 µM | 220,000 tested, 0.37% active | AID 782;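 active = inhibition above about 30%, limit read from the data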;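 also: 0% = full FRET control wells and 100% = background wells lacking eIF4GI fragment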
PERK inhibitor: blocks human PERK kinase. 220,000 tested, 0.17% active. Q9NZJ5. inhibition, % at 5.6 µM. AID 1416. CHO PERK-DD fusion, SEAP luminescence translation reporter;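 active = inhibition above the mean inhibition of all tested compounds plus 3 SD, set separately per screening campaign, cut at about 2.9% in these data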;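 also: PERK kinase domain activated by AP20187 dimerizer at 100 nM; 0% = DMSO with dimerizer and 100% = rapamycin at 8.4 µM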
Autophagy HCS: modulators of autophagy | MEF GFP-LC3 puncta imaging; test concentration mostly 10 µM | calls only at 10 µM (by protocol) | 190,000 tested, 0.98% active;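 active = percentage of spot-positive cells more than 3 SD above its plate mean, without a fluorescence outlier flag or 80% toxicity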;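 also: spot-positive cell cutoff set from DMSO-treated cells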
Numbers without * were called inactive; [ ] = remark or other dose. Only some compounds are listed: those with a hit (about 2% of all), similar ones and a draw of the others.

Screening Cc1ccc(C)c(-c2[nH]ncc2CN2CCCC(CO)(Cc3ccccc3C)C2)c1 (centres undefined) returned Insulin prom up -1.4, eIF4E 4G PPI -3, PERK inhibitor 1 and Autophagy HCS inactive.
COc1cccc(NC(=O)NC2CCN(Cc3nnnn3Cc3ccc4c(c3)OCO4)CC2)c1 was read as Insulin prom up 0.33, eIF4E 4G PPI 1 and PERK inhibitor 0.
Screening COc1ccc2cc(/C=N/NC(=O)CN(c3ccccc3C)S(=O)(=O)c3ccccc3)c(Cl)nc2c1 returned Insulin prom up 1.7, Insulin prom inh -43, eIF4E 4G PPI -3, PERK inhibitor 1 and Autophagy HCS active.
For CC1=CC(=C2N=C(c3ccccc3)OC2=O)C=C(C)O1 the results were Insulin prom up -0.15, PERK inhibitor 2.9* and Autophagy HCS inactive.
`c1ccc2c(c1)Cn1c-2nc2ccccc21` gave Insulin prom up 0.8, Insulin prom inh 95*, eIF4E 4G PPI 0, PERK inhibitor 0 and Autophagy HCS inactive.
Screening CC(C(=O)N1CCN(Cc2ccc3c(c2)OCO3)CC1)c1ccc([N+](=O)[O-])cc1 (centres undefined) returned Insulin prom up 0.32, eIF4E 4G PPI 0, PERK inhibitor 1 and Autophagy HCS inactive.
Screening O=c1[nH]c2cccnc2n1Cc1ccccc1 returned Insulin prom up 1.1, Insulin prom inh 82*, eIF4E 4G PPI 0, PERK inhibitor 1 and Autophagy HCS inactive.
For N#Cc1c2c(c(-n3cnc4ccccc43)n3c1nc1ccccc13)CCC2 the results were Insulin prom up 4.8*, Insulin prom inh 20, eIF4E 4G PPI -10, PERK inhibitor 1 and Autophagy HCS inactive.
`O=c1[nH]c2cc3c(cc2cc1CN(Cc1ccco1)C(=S)NCCCN1CCOCC1)OCCO3` gave Insulin prom up -0.57, eIF4E 4G PPI -2, PERK inhibitor 1 and Autophagy HCS inactive.
For Cc1ccc(C)c2nc(SCC(=O)Nc3ccc4c(c3)OCO4)c(C#N)cc12 the results were Insulin prom up -0.34, eIF4E 4G PPI -2 and PERK inhibitor 2.
For Brc1ccc(Oc2nsnc2N2CCOCC2)cc1 the results were Insulin prom up 3.9*, Insulin prom inh -57, eIF4E 4G PPI -4, PERK inhibitor 2 and Autophagy HCS inactive.
CCOc1ccc(OCC)c(-c2c(=O)n(OCc3ccccc3Br)c3ccccc3[n+]2[O-])c1 was read as Insulin prom up -2.7, eIF4E 4G PPI 5, PERK inhibitor -1 and Autophagy HCS inactive.
`Fc1ccc(CNc2ncnc3c2cnn3-c2ccccc2)cc1` gave Insulin prom up -0.03, Insulin prom inh -30, eIF4E 4G PPI 4, PERK inhibitor 0 and Autophagy HCS active.
Screening Oc1cccc2ccc(/C=C/c3cccs3)nc12 returned Insulin prom up -0.62, Insulin prom inh 43, eIF4E 4G PPI -1, PERK inhibitor -1 and Autophagy HCS active.
For N#CC(C(=O)NC1CCCCC1)c1nc2ccccc2nc1N1CCN(c2ccc(F)cc2)CC1 (centres undefined) the results were Insulin prom up -0.02, eIF4E 4G PPI 1, PERK inhibitor 1 and Autophagy HCS active.
`Cc1ccc(S(=O)(=O)Oc2ccc(C)cc2/C=N/N=C2\NC(=O)C(C)S2)cc1` (centres undefined) gave Insulin prom inh 79*, eIF4E 4G PPI 4, PERK inhibitor 0 and Autophagy HCS inactive.
For COc1ccc(Nc2nnc(Cc3ccccc3)c(=O)[nH]2)c(OC)c1 the results were Insulin prom up -0.16, Insulin prom inh 86*, eIF4E 4G PPI -2, PERK inhibitor 0 and Autophagy HCS inactive.
`Cc1ccc2cc3c(N)c(C(=O)N4CC(=O)Nc5ccccc54)sc3nc2c1` gave Insulin prom inh 7, eIF4E 4G PPI -3, PERK inhibitor 0 and Autophagy HCS active.
Screening CC(C)(C)NCC(O)(c1ccc(Cl)cc1)c1ccc(Cl)cc1 returned Insulin prom up -2.2, Insulin prom inh -66, eIF4E 4G PPI -4, PERK inhibitor -1 and Autophagy HCS inactive.
Screening CCCCOC(=O)CCn1[nH]c(=O)c2ccccc2c1=O returned Insulin prom up -0.04, Insulin prom inh -21, eIF4E 4G PPI -10, PERK inhibitor 0 and Autophagy HCS inactive.
Cc1cc(NC(=O)CSc2nc3c(sc4ccccc43)c(=O)n2CCCN2CCOCC2)n[nH]1 was read as Insulin prom up 0.16, Insulin prom inh -21, eIF4E 4G PPI -7, PERK inhibitor 0 and Autophagy HCS active.
Clc1ccccc1N/N=C/c1ccc2c(c1)OCO2 was read as Insulin prom up 0.37, Insulin prom inh 64*, eIF4E 4G PPI 6, PERK inhibitor 2 and Autophagy HCS inactive.
`NCC(O)(c1ccc(Cl)cc1)c1ccc(Cl)cc1` gave Insulin prom up -1.1, eIF4E 4G PPI 6, PERK inhibitor 1 and Autophagy HCS active.
For O=C(NCCc1ccc(Cl)cc1)Nc1ccc(Cl)cc1 the results were Insulin prom up -0.04, eIF4E 4G PPI 10 and PERK inhibitor 1.
For Cc1cc(NC(=O)CCSc2ccc(Cl)cc2)no1 the results were Insulin prom up 1.2, eIF4E 4G PPI 3, PERK inhibitor -1 and Autophagy HCS inactive.
COc1ccccc1C(=O)NC1CCCCCCC1 was read as Insulin prom inh -15, eIF4E 4G PPI 3, PERK inhibitor -1 and Autophagy HCS active.
For COc1cc(C(=O)N/N=C(\C)c2ccc3c(c2)OCO3)cc(OC)c1OC the results were Insulin prom up 0.53, eIF4E 4G PPI -1, PERK inhibitor 0 and Autophagy HCS active.
O=C(N/N=C/C(Br)=C/c1ccccc1)c1n[nH]c2c1CCC2 was read as Insulin prom up inconclusive, eIF4E 4G PPI -16, PERK inhibitor 0 and Autophagy HCS active.
C=CCNCCCCOc1ccc(OCc2ccccc2)cc1 was read as Insulin prom up -0.45, eIF4E 4G PPI 6, PERK inhibitor -1 and Autophagy HCS active.
`CSCCCNC(=S)Nc1cccc(S(=O)(=O)NC2=NCCC2)c1` gave Insulin prom up 0.08, eIF4E 4G PPI 3, PERK inhibitor 1 and Autophagy HCS active.
`O=C(CCC(=O)c1cccs1)NC(c1ccccc1)c1ccccc1` gave Insulin prom up -0.7, Insulin prom inh 3, eIF4E 4G PPI 5, PERK inhibitor -1 and Autophagy HCS inactive.
CC(C)Cn1c(N)c(C(=O)COC(=O)CCc2nc3ccccc3s2)c(=O)n(C)c1=O was read as Insulin prom up -0.88, eIF4E 4G PPI -1, PERK inhibitor -1 and Autophagy HCS inactive.
For c1ccc(-c2nc(CSc3nnnn3-c3ccccc3)cs2)cc1 the results were Insulin prom up 0.03, eIF4E 4G PPI -1, PERK inhibitor 0 and Autophagy HCS inactive.

Compound activity from PubChem.
